# Results reported in PubChem BioAssay.
# Values without a mark were called inactive. For part of these data: Entries with a potency or affinity are not part of this list. Active and inactive are the calls of the source. Unless noted, the rule behind the calls is not given here.
# How the values were obtained:
# [1] = antimalarial activity against Dd2 strain (AID 2302;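 active = growth inhibition above 50% at the single 2 µM test dose, taken to imply half-maximal potency below 2 µM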;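 note: 0% = DMSO untreated growth and 100% = chloroquine plus artemisinin killed control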); details: P. falciparum Dd2 in RBCs, LDH growth readout, 72 h; at 2 µM; hits give high values
# [2] = HepG2 cytotoxicity, primary screen, cytotoxicity control for P. falciparum antimalarial project, cell-based, ATP luminescence (AID 2303;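 active = inhibition above 50%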;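 note: 0% = DMSO wells and 100% = digitonin-killed cells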); details: HepG2 viability, 24-48 h, at 10 µM, hits give high values
# [3] = molecular target: L-lactate dehydrogenase (Plasmodium falciparum (isolate CDC / Honduras)) (UniProt Q27743); assay: PfLDH activity inhibition – cell lysate, 3D7 strain, counter-screen for P. falciparum growth inhibition project (AID 2304);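 note: 0% = vehicle and 100% = reference inhibitor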; details: P. falciparum 3D7 crude extract, LDH APAD/NBT absorbance; at 2 µM; hits give high values
# L-lactate dehydrogenase (Plasmodium falciparum (isolate CDC / Honduras)), sequence (Q27743 whole entry, looked up): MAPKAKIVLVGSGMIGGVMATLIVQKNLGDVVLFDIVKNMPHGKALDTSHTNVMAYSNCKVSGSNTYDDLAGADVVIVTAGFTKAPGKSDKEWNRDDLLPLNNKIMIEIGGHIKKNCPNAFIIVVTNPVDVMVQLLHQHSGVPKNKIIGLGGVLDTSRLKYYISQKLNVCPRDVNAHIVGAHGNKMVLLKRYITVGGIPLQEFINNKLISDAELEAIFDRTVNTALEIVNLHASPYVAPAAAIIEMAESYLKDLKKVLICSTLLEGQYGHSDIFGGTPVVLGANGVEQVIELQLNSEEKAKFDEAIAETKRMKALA
# [4] = inhibition of 3D7 malaria parasite growth – strain 3D7 (AID 2306);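 note: 0% = DMSO wells and 100% = chloroquine plus artemisinin control wells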; details: P. falciparum 3D7 erythrocytic growth, LDH absorbance, 72 h; at 2 µM; hits give high values
# [5] = molecular target: Calcium-dependent protein kinase 1 (Plasmodium falciparum (isolate 3D7)) (UniProt P62344); assay: PfCDPK1 kinase inhibitors, biochemical, TCAMS library (AID 1159585; cut-off not given, nearly all actives have IC50 up to about 0.98 µM;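 note: inhibitors leave more ATP so luminescence rises with inhibition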); details: recombinant PfCDPK1, Kinase-Glo ATP depletion luminescence
# Calcium-dependent protein kinase 1 (Plasmodium falciparum (isolate 3D7)), sequence (P62344 whole entry, looked up): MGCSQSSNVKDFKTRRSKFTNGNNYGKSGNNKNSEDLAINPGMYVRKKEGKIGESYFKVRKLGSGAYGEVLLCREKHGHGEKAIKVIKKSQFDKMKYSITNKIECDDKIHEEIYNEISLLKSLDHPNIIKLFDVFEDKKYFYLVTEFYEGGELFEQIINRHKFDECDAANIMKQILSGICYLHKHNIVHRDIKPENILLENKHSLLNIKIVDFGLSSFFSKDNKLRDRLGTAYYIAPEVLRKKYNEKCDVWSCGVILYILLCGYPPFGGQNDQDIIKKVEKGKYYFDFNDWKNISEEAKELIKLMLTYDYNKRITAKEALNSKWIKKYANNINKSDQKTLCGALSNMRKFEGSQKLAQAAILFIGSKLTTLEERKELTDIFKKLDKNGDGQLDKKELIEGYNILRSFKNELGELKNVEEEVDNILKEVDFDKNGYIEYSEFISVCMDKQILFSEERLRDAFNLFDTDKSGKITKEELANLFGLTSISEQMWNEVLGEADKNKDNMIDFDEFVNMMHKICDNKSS
# [6] = molecular target: Plasmodium falciparum protein kinase 6 (PK6, PF3D7_1337100) (UniProt Q8IDW1); assay: PfPK6 kinase inhibitors, biochemical, TCAMS library (AID 1159586); details: recombinant PfPK6, Kinase-Glo ATP depletion luminescence
# Plasmodium falciparum protein kinase 6 (PK6, PF3D7_1337100), sequence (Q8IDW1 1-305): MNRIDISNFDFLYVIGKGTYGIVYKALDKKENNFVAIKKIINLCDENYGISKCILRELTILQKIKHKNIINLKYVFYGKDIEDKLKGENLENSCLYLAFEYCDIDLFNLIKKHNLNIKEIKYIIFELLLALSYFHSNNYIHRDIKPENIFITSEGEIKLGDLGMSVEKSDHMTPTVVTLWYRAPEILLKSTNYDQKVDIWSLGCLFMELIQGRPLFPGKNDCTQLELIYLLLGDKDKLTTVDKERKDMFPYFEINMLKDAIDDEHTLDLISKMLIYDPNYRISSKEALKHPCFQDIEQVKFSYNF
# [7] = molecular target: Protein kinase 7 (PK7), Plasmodium falciparum 3D7 (PF3D7_0213400) (UniProt Q7YTF7); assay: inhibition of Plasmodium PK7 catalytic activity – biochemical, TCAMS antimalarial set, Kinase-Glo luminescence (AID 1159587); details: recombinant PfPK7, Kinase-Glo ATP depletion luminescence
# Protein kinase 7 (PK7), Plasmodium falciparum 3D7 (PF3D7_0213400), sequence (Q7YTF7 1-343): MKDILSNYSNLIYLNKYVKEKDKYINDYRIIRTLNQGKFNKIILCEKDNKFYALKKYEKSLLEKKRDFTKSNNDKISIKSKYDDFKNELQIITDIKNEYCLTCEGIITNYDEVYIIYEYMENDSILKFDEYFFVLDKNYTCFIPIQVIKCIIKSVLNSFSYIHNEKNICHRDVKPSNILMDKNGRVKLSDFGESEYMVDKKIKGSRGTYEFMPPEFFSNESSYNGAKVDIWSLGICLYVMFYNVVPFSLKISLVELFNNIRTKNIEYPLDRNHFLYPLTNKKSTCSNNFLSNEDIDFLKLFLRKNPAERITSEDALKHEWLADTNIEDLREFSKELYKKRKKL
# [8] = molecular target: Calcium-dependent protein kinase 4 (Plasmodium falciparum (isolate 3D7)) (UniProt Q8IBS5); assay: PfCDPK4 kinase inhibitors, biochemical, TCAMS library (AID 1159588; cut-off not given, nearly all actives have IC50 up to about 0.91 µM); details: recombinant PfCDPK4, Kinase-Glo ATP depletion luminescence
# Calcium-dependent protein kinase 4 (Plasmodium falciparum (isolate 3D7)), sequence (Q8IBS5 whole entry, looked up): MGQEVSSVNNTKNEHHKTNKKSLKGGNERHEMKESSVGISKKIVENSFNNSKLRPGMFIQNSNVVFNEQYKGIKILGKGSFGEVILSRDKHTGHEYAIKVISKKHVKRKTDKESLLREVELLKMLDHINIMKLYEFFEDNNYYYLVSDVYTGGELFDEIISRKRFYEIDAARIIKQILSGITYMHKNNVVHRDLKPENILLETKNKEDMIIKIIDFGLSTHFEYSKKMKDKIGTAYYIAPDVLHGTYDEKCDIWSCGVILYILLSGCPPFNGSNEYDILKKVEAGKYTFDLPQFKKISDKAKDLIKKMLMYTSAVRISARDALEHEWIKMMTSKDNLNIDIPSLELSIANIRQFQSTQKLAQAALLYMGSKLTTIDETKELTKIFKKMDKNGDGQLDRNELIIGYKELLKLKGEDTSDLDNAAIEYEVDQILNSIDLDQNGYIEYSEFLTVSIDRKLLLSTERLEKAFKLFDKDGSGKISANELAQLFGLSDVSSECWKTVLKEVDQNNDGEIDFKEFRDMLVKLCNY
Compound,growth inhibition [1],inhibition [2],inhibition [3] [%],growth inhibition [4],outcome [5],outcome [6],outcome [7],outcome [8]
O=C(Cc1ccccc1)NC1(c2ccccc2)CCN(CCc2c[nH]c3ccc(F)cc23)CC1,62% (active),29%,2,87% (active),inactive,inactive,inactive,inactive
Cc1cccc(-c2nc3cc(NC(=O)c4ccc([N+](=O)[O-])o4)ccc3o2)c1,73% (active),8%,4,94% (active),inactive,inactive,inactive,inactive
C=CCOC(=O)N1CCC(CNCc2ccc(-c3ccc(-c4nc5ccccc5[nH]4)s3)cc2)C1 (configuration not stated),76% (active),29%,-2,101% (active),inactive,inactive,inactive,inactive
CC(C)NCc1ccc(-c2cccc(-c3nc4ccc(F)cc4[nH]3)c2)cc1,96% (active),14%,-4,101% (active),inactive,inactive,inactive,inactive
CC(Cc1ccc(C(=O)N2CCN(C(=O)c3ccc(CC(C)NCCc4cccc(Cl)c4)cc3)CC2)cc1)NCCc1cccc(Cl)c1 (configuration not stated),85% (active),99% (active),-4,101% (active),inactive,inactive,inactive,inactive
CCNc1cc(C)nc(Nc2ccc(NC(=O)c3cccs3)cc2)n1,50% (active),21%,0,101% (active),inactive,inactive,inactive,inactive
Nc1nc2cccc3ccc4cccc1c4c32,69% (active),26%,-1,101% (active),inactive,inactive,inactive,inactive
Cc1cc(NCCc2ccccc2)nc(/N=C(\N)Nc2cccc(F)c2)n1,-1%,-6%,-2,91% (active),inactive,inactive,inactive,inactive
C[C@H](Cc1ccc(OCCCCCCCOc2ccc(C[C@@H](C)NC[C@H](O)c3cccc(Cl)c3)cc2)cc1)NC[C@H](O)c1cccc(Cl)c1,97% (active),99% (active),-6,99% (active),inactive,inactive,inactive,inactive
O=C(NC1CCN(Cc2ccccc2O)C1)c1ccc(-c2ccccc2)cc1 (configuration not stated),25%,-5%,4,99% (active),inactive,inactive,inactive,inactive
c1ccc(C(c2cccs2)N2CCN(Cc3ccc(OCCCN4CCCCC4)cc3)CC2)cc1 (configuration not stated),14%,41%,2,91% (active),inactive,inactive,inactive,inactive
CC(=O)Nc1nc(C(=O)Nc2ccc(-c3ccc(-c4nc5c(C)cccc5[nH]4)cc3)cc2)cs1,53% (active),42%,-1,101% (active),inactive,inactive,inactive,inactive
CCCCn1c(-c2ccco2)nc2c(c(=O)c3ccccc3n2C)c1=O,64% (active),11%,-2,87% (active),inactive,inactive,inactive,inactive
FC(F)(F)c1ccc2nccc(NN=CC=Cc3ccccc3)c2c1,9%,-4%,-1,82% (active),inactive,inactive,inactive,inactive
COc1ccc2nccc([C@@H](O)CN3CCC(NC(=O)C(c4ccsc4)N4CCN(c5ccccc5OC)CC4)CC3)c2c1 (some centres not stated),50% (active),11%,-2,95% (active),inactive,inactive,inactive,inactive
N#Cc1cccc(-c2cccc(C(=O)NC3CCC(CCN4CCc5ccc(C#N)cc5CC4)CC3)c2)c1 (configuration not stated),57% (active),31%,-6,99% (active),inactive,inactive,inactive,inactive
O=C1NC(c2ccccc2)C2(CCN(CC(O)COc3cccc4ncccc34)CC2)O1 (configuration not stated),95% (active),5%,-4,92% (active),inactive,inactive,inactive,inactive
O=c1cc(NCCCNCc2cc3c(Cl)cccc3s2)[nH]c2ccccc12,57% (active),6%,-7,102% (active),inactive,inactive,inactive,inactive
O=C(N[C@@H](Cc1ccccc1)[C@H](O)CNC1CCCc2ccccc21)c1cc(C2CCCC2)cc(N2CCCC2=O)c1 (some centres not stated),99% (active),31%,-7,97% (active),inactive,inactive,inactive,inactive
CCN1CCC(N(Cc2ccc(-c3ccc(C(F)(F)F)cc3)cc2)C(=O)Cn2c(CCc3cccc(F)c3F)cc(=O)c3ccc(OCc4ccccc4)cc32)CC1,86% (active),60% (active),3,102% (active),inactive,inactive,inactive,inactive

Compound,growth inhibition [1],inhibition [2],inhibition [3] [%],growth inhibition [4],outcome [5],outcome [6],outcome [7],outcome [8]
COc1cc(Cc2cnc(N)nc2N)cc(OCCCCC2NC(=O)NC2=O)c1OC (configuration not stated),-1%,2%,-3,94% (active),inactive,inactive,inactive,inactive
CN1CCCN(Cc2cccc(-c3ccc(NC(=O)c4ccc(Cl)cc4)cc3)c2)CC1,35%,31%,-5,97% (active),inactive,inactive,inactive,inactive
O=C1C[C@@H]([S@@](=O)Cc2nccs2)N1CCOCCCCCCc1ccc(Cl)cc1,0%,-4%,1,91% (active),inactive,inactive,inactive,inactive
Oc1cc(Nc2ccnc3cc(-c4ccc(CN5CCCCC5)o4)ccc23)c(Cl)cc1F,81% (active),30%,5,101% (active),inactive,inactive,inactive,inactive
Cc1[nH]c(C)c(-c2ccc(Oc3cccc(Cl)c3)cc2)c(=O)c1Cl,97% (active),40%,-3,99% (active),inactive,inactive,inactive,inactive
Cc1noc(-c2ccccc2)c1NC(=O)NC1CCN(CCCCCNC(=O)/C=C/c2ccc(Cl)c(Cl)c2)CC1,-3%,-3%,-3,93% (active),inactive,inactive,inactive,inactive
CCNc1cc(C(=O)N[C@@H](Cc2ccccc2)[C@H](O)CN[C@H]2CCc3ccccc32)cc(N2CCCC2=O)c1,99% (active),8%,3,98% (active),inactive,inactive,inactive,inactive
CCCCNS(=O)(=O)c1ccc(NC(=O)c2cc([N+](=O)[O-])ccc2Cl)cc1,47%,12%,-3,92% (active),inactive,inactive,inactive,inactive
CCN1CCCC1CN(Cc1ccc(-c2ccc(C(F)(F)F)cc2)cc1)C(=O)Cn1c(CCc2cccc(F)c2F)nc(=O)c2ccccc21 (configuration not stated),51% (active),40%,2,94% (active),inactive,inactive,inactive,inactive
O=C(NC12CC3CC(CC(C3)C1)C2)C(=O)c1c[nH]c2ccccc12,2%,16%,3,97% (active),inactive,inactive,inactive,inactive
FC(F)(F)c1ccc2nc(-c3ccc(-c4ccc(CNCC5CCCO5)cc4)cc3)[nH]c2c1 (configuration not stated),100% (active),33%,-3,101% (active),inactive,inactive,inactive,inactive
Cc1[nH]nc2cc(Nc3nccc(Nc4ccc(Oc5ccccc5)cc4)n3)ccc12,98% (active),8%,-7,101% (active),inactive,inactive,inactive,inactive
O=c1cc(NCCCNCc2cc3c(Cl)cc(Cl)cc3[nH]2)[nH]c2ccccc12,-2%,-10%,-3,101% (active),inactive,inactive,inactive,inactive
COc1c(Br)cc(Br)cc1-c1ccc(CN2CC3CCC2CC3)[nH]1,100% (active),91% (active),-3,98% (active),inactive,inactive,inactive,inactive
COc1ccc(NC2=C(c3ccccc3)C(=O)c3ccccc32)cn1,84% (active),-9%,2,96% (active),inactive,inactive,inactive,inactive
CCc1ccccc1N=C1c2c(cccc2[N+](=O)[O-])C(=O)C1C(C)=O (configuration not stated),96% (active),-6%,4,99% (active),inactive,inactive,inactive,inactive
COc1cccc(-c2c(C#N)c(N)nc3c2c(C)nn3-c2ccccc2)c1O,100% (active),4%,7,100% (active),inactive,inactive,inactive,inactive
COc1ccccc1N1CCN(Cc2c(O)ccc3cc(Br)ccc23)CC1,75% (active),8%,2,89% (active),inactive,inactive,inactive,inactive
CC1(C)N=C(N)N=C(N)N1OCc1nc(N)nc(Nc2ccccc2)n1,-4%,3%,-2,98% (active),inactive,inactive,inactive,inactive
